Among the data in PubChem BioAssay (NCI) are growth values, retold here.

The structures appear in SMILES notation. The panel holds about 83,000 compounds, 20% with a hit somewhere; the sample as a whole holds those more often.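 Single-concentration screen, 48 h exposure, 96-well plates. Endpoint: percent growth. Below 10 = active.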 Active and inactive are the calls of the source.

In one experiment the test system is 786-0 renal. In words: NCI-60 one-dose screen, 48 h (100 = growth as untreated, 0 = no growth, -100 = all killed). The note with it: 10 µM unless noted.
As to `CN(C)CCCOc1ccc(C(=C(c2ccccc2)C2CCCC2)c2ccc(OCCCN(C)C)cc2)cc1`, the growth was -80.4% (active).

As to `CN1CCC[C@]2(C)[C@H]3CC[C@@H]4[C@@H]5[C@H]6OC[C@@]5(CCC6(C)C)CC[C@@]4(C)[C@]3(C)CC[C@H]2C1(C)C`, the growth was 84.4% (inactive).

In the case of `CNC(=O)c1cc(-c2ccc(NC(=S)Nc3cccc(C(F)(F)F)c3)cc2)nc2cccnc12`, the growth was 96.7% (inactive).

With `CC1(C)C=Cc2cc(/C(N)=N/C(N)=N/c3nc4ccccc4s3)ccc2O1`, the growth was 113% (inactive).

As to `C#Cc1cc(C(=O)Nc2ccc(CNCCN3CCOCC3)c(C(F)(F)F)c2)ccc1C`, the growth is 80.7% (inactive).

On to `CC(C)(O)c1cncc(-c2ccc3ncc(C#N)c(N4CCc5cc(F)c(Cl)cc54)c3c2)c1`, for which the growth was 8.75% (active).

As for `CN1CCN(Cc2ccc(/C=N/Nc3ccnc4cc(Cl)ccc34)cc2)CC1`, the growth was 77.7% (inactive).

Take `Cc1ccc(C(=O)CSc2nnc(-c3ccc(-c4ccc(Cl)cc4)nc3C)o2)cc1`: the growth was 104% (inactive).

Consider `Cc1ccccc1N1CCN(C2=C(Cl)C(=O)c3ncccc3C2=O)CC1`, for which the growth is 91% (inactive).

Turning to `O=C1Nc2ccccc2/C1=C/c1ccc(OCC(=O)c2ccccc2)cc1`, the growth was 107% (inactive).

On to `CC1=C(C)C(=O)C(Nc2ccc3c(c2)OCCO3)=C(Br)C1=O`, for which the growth is 105% (inactive).

As to `CCN(CC)c1ccc(/C=N/NC(=O)c2ccc(S(N)(=O)=O)cc2)c(O)c1`, the growth is 4.11% (active).

On to `Cc1ccc(S(=O)(=O)NCCCNc2nc(Nc3ccc(N4CCN(C)CC4)cc3)nc3ccsc23)cc1`, for which the growth was -26.7% (active).

Turning to `CN1CCN(Cc2ccc(NC(=O)c3cncc(C#Cc4cnc5ccc(NCCO)nn45)c3)cc2C(F)(F)F)CC1`, the growth was -17.9% (active).

Consider `COC(=O)c1cccc(NC2=C(Cl)C(=O)c3nc(C)ccc3C2=O)c1`, for which the growth is 98.2% (inactive).

In the case of `O=C1Nc2cc(Cl)ccc2/C1=C\c1ccc(OCc2ccccc2)cc1`, the growth is 105% (inactive).

On to `Cc1ccc(-c2csc(N/N=C/c3cccs3)n2)cc1`, for which the growth was 97.5% (inactive).

For the compound `O=[N+]([O-])c1ccc(NC(=S)NNC(=S)Nc2ccc(Br)cc2)cc1`, the growth was 99.2% (inactive).

The test system of another experiment is COLO 205 colon. Described as above. The note with it: 10 µM unless noted.
As to `NC(=O)n1c(=O)n(-c2cccc(C(F)(F)F)c2)c(=O)c2cc(-c3ccc(F)cc3F)ccc21`, the growth was 87.5% (inactive).

As to `O=C1CSC(c2cn(-c3ccccc3)nc2-c2ccc(Cl)cc2)N1c1ccccc1` (stereo not drawn), the growth is 120% (inactive).

As to `COc1ccc(/C=N/NC(=O)CSc2nc(-c3cnccn3)cc(-c3cccs3)c2C#N)cc1`, the growth is 68.1% (inactive).

For `C#Cc1cc(OC)c(C(=O)Nc2ccc(F)cc2C(=O)Nc2cccc(S(=O)(=O)C(F)(F)F)c2)cn1`, the growth is 52.2% (inactive).

Take `CN1c2ccccc2Sc2cc(/C=N/Nc3ccnc4cc(Cl)ccc34)ccc21`: the growth is 101% (inactive).

As to `O=C(/C=C/c1cccc(F)c1)c1cccc(OCCCOc2cccc(C(=O)/C=C/c3cccc(F)c3)c2)c1`, the growth was 82.2% (inactive).

In the case of `CN1CCN(Cc2ccc(NC(=O)c3cncc(C#Cc4cnc(N)nc4)c3)cc2C(F)(F)F)CC1`, the growth is 13.2% (inactive).

Take `O=C(CSc1nc2ccccc2c(=O)n1-c1ccc(Cl)c(Cl)c1)Nc1ccc(S(=O)(=O)Nc2ccc(Cl)nn2)cc1`: the growth was 94.9% (inactive).

`Cc1[nH]c(C(=O)Nc2ccc(C(N)=O)cc2N2CCOC(C)C2)c(Cl)c1Cl` (stereo not drawn): the growth is 124% (inactive).

With `N#Cc1nc(-c2ccccc2)oc1N1CCC(C2(C(F)(F)F)N=N2)CC1`, the growth is 103% (inactive).

Consider `C#C[C@]1(O)CC[C@H]2[C@@H]3CC=C4c5sc(Nc6cccc(F)c6)nc5CC[C@]4(C)[C@H]3CC[C@@]21C`, for which the growth was -9.5% (active).

With `C[C@@H]1OCC2(CCN(c3cnc(C(=O)Nc4cc(F)cc5cccnc45)cn3)CC2)[C@@H]1N`, the growth is 9.27% (active).

Consider `Cn1c(SCC(=O)c2ccc(F)cc2)nc2ccccc2c1=O`, for which the growth was 123% (inactive).

`O=C(CCCCCC/C=C\c1csc(Br)n1)NO`: the growth was 95% (inactive).

As for `COc1ccc(-c2cc(-c3ccc(N4CCOCC4)cc3)n3c(n2)nc2ccccc23)cc1OC`, the growth was 108% (inactive).

Consider `CN(C)c1cccc2c(S(=O)(=O)Nc3cccc(-c4csc(NC(=O)CCCCCN5CCN(CCO)CC5)n4)c3)cccc12`, for which the growth is 81.1% (inactive).

As to `O=c1nc(Nc2ccc([N+](=O)[O-])cc2O)sc2ccccc12`, the growth is 96.5% (inactive).

For the compound `CCc1cc(OC(=O)N2CCC(N3CCCCC3)CC2)ccc1Nc1cc(-c2ccc(-n3cccn3)cc2)[nH]n1`, the growth is 60.1% (inactive).

On to `CCOC(=O)Nc1ccc2c(ccn2C(=O)c2cccc(F)c2)c1`, for which the growth is -3.54% (active).

With `CN(C)CCCOc1ccc(C(=C(c2ccccc2)C2CCCC2)c2ccc(OCCCN(C)C)cc2)cc1`, the growth is -76.2% (active).

For the compound `CNC(=O)c1cc(-c2ccc(NC(=S)Nc3cccc(C(F)(F)F)c3)cc2)nc2cccnc12`, the growth is 104% (inactive).

As to `CC1(C)C=Cc2cc(/C(N)=N/C(N)=N/c3nc4ccccc4s3)ccc2O1`, the growth is 102% (inactive).

Turning to `C#Cc1cc(C(=O)Nc2ccc(CNCCN3CCOCC3)c(C(F)(F)F)c2)ccc1C`, the growth was 105% (inactive).

Take `CC(C)(O)c1cncc(-c2ccc3ncc(C#N)c(N4CCc5cc(F)c(Cl)cc54)c3c2)c1`: the growth was 14.5% (inactive).

Regarding `Cc1ccc(C(=O)CSc2nnc(-c3ccc(-c4ccc(Cl)cc4)nc3C)o2)cc1`, the growth is 117% (inactive).

Consider `Cc1ccccc1N1CCN(C2=C(Cl)C(=O)c3ncccc3C2=O)CC1`, for which the growth was 31.8% (inactive).

`CCN(CC)c1ccc(/C=N/NC(=O)c2ccc(S(N)(=O)=O)cc2)c(O)c1`: the growth was 14.3% (inactive).

With `Cc1ccc(S(=O)(=O)NCCCNc2nc(Nc3ccc(N4CCN(C)CC4)cc3)nc3ccsc23)cc1`, the growth is -32.9% (active).

As for `COC(=O)c1cccc(NC2=C(Cl)C(=O)c3nc(C)ccc3C2=O)c1`, the growth is 116% (inactive).

For the compound `O=C1Nc2cc(Cl)ccc2/C1=C\c1ccc(OCc2ccccc2)cc1`, the growth was 110% (inactive).
